The values below come from the supplement of paper PMC6555819.

For one experiment, the system named is PPARg:RXRa (NR concentration 180 nM, RXRa partner concentration 90 nM). Put plainly: PBM binding z-score (relative to random genomic background probes); higher = stronger binding; sequences stand for … in GC…GCGATTGACAGCGTAGAATGAAGG
The gist of the method: (§1)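 On custom Agilent 4×180K arrays, double-stranded probes with 34-nt variable regions carried direct-repeat seeds, single-nucleotide variants, half-site ablations or random human genomic background. Ligand-free nuclear receptor dimers were applied for 1 h, and binding was read with antibodies against each partner (one per run). Binding z-scores come from regression-normalized fluorescence, with the random background probes as reference.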
Sequence ATATGTAGGTTAAGGGTCAGTCAGGTTGGTTCGC came in with a PBM binding z-score of 11.

In turn, TTACCAAGGTGAAAGGGCGTTGATGCACGCCTTG gave a PBM binding z-score of 5.55.

Sequence CGTCAAAGTTCGACTAAGGTAACGTAAAGCACGC came in with a PBM binding z-score of 1.33.

In the case of CAAACTAGGGCAAGGTCAAAGTCGGTTTGTGCCA, the PBM binding z-score is 7.92.

As to ACTATTAGTTGACTTACGGCAACCGATACGACGC, the PBM binding z-score is 1.09.

With CCGACTGGGGCATAAGGTTACTATAAGCCAGCCC, the PBM binding z-score worked out at 2.33.

The sequence GCAGACAGGTGAAACGCAGGGAACTCAGGGTGGC displayed a PBM binding z-score of 0.488.

As for TAGCCTACGTCATGCGGGCCAGTATAGTGTCGGC, the PBM binding z-score amounted to 0.156.

Take CCTACTGGGCCACGGTCATTGATCAGTCAAAGCA: the PBM binding z-score worked out at 2.11.

In turn, CGAACTAGGTCAAGGACAGTGATTCTCCGCACGC displayed a PBM binding z-score of 7.19.

As for CCAGACAGGTGAAAGATAACTCAGTCTGGTACGC, the PBM binding z-score was 1.27.

The sequence TATACAGGGTCAAAGGCCAGGGTACGAATGTCGA had a PBM binding z-score of 8.53.

Take CCTAGTTGGTCAAGGTCACAAACGCTATAGGTAC: the PBM binding z-score was 3.16.

With CGTCCAAGGTCAGAGAGGTCAGGGAATGCCGAGT, the PBM binding z-score turned out to be 4.38.

Take GCCTACGGGTCAAAGGTTATAGCATGAATAGAAT: the PBM binding z-score is 10.4.

Take GGCACGAGGGCAAAGTTGATAGCATCTGTCGACG: the PBM binding z-score was determined as 6.13.

For the sequence GCAGACAGGTGAAACGCAGGTAAATCAGGGTGGC, the PBM binding z-score was found to be 0.513.

In the case of TCTAGTTGGTCACGGAGGTGACACACGACGGGTA, the PBM binding z-score was 1.64.

The sequence CAAGACAGGTGAGAAGGTAACTCAGCCTCGATTA came in with a PBM binding z-score of 0.815.

The sequence TCGAGTAGGTTAGTCGGGGCATTAAGCCAACATA returned a PBM binding z-score of 0.0278.

CTACCAAGGTGAAAAAGGTCGTTGATTACTATTC displayed a PBM binding z-score of 0.694.

On to ACTAGCAGGCCAAGTTTGGGTCAGTCAAACAAAG, for which the PBM binding z-score is -0.396.

Turning to GCTAGTTGTTCAGTAAAAGGTCACACACCGGTCG, the PBM binding z-score amounted to 1.84.

For the sequence CCTAGCAGGCCAATCTGGGTCCCTCAAGGCTTGA, the PBM binding z-score was -0.823.

Regarding CTTACTGGGCCACGAAAGGTCATTGATTCAGTGA, the PBM binding z-score stood at 6.99.

AGAACGAGGGCAAAGAGTTGATAGCACGGGTGGC came in with a PBM binding z-score of 1.8.

In the case of GCTAGCAGGCCATTTGGGTCAATCAATGACGGGC, the PBM binding z-score came out at 0.636.

For the sequence GCTATTAGTTGAAGGGGCAACCGAATGATTCTCG, the PBM binding z-score is 0.924.

On to AGTCAAAGTTCAGGACGAGGTAACGAAAAGCACG, for which the PBM binding z-score worked out at 4.87.

CTCGAAAGGTCGTGCTCAGGCGAGTATACCAAAC registered a PBM binding z-score of 2.05.

AGAAGGAGGTTACCAAAGATCAGGGAAACGCTTG yielded a PBM binding z-score of 1.84.

The sequence TTTCAAAGTTCAAAGGTAACGTAAGTATCCACAC yielded a PBM binding z-score of 6.

CGTCCAAGGTCAGAGAGGTCAGTGAGTGCCGAGT returned a PBM binding z-score of 3.71.

For CAAACTAGGTCAAGAGGTCAAGGTCCGCTTCCCG, the PBM binding z-score came to 9.76.

In turn, CGTCAAAGTTCAACTAAGCTAACGTAAAGCACGC registered a PBM binding z-score of 4.95.

In turn, GAGACTGGGGCATCAGCAGGTTACCATAACTTAA had a PBM binding z-score of 1.71.

As to TCTAGTTAGTCACGGAGGTCACACACGACGGGTA, the PBM binding z-score amounted to 2.22.

For the sequence CGTCCAAGGCCAGCAGGTCAGTGAAAGCGACGTG, the PBM binding z-score is -0.215.

For the sequence CCAGACCGGTGAGAAGGTAACTCAGCCTCGATTA, the PBM binding z-score was -0.0328.

CCGACTGGGACAAGGTTACCATAACGCACAGCCA had a PBM binding z-score of 1.92.

A further experiment relates to PPARg:RXRa 270nM:90nM, anti-RXR (NR concentration 270 nM, RXRa partner concentration 90 nM). Described as above. The gist of the method: as §1
ATATGTAGGTTAAGGGTCAGTCAGGTTGGTTCGC had a PBM binding z-score of 9.37.

In the case of TTACCAAGGTGAAAGGGCGTTGATGCACGCCTTG, the PBM binding z-score is 5.63.

In turn, CGTCAAAGTTCGACTAAGGTAACGTAAAGCACGC had a PBM binding z-score of 2.15.

Regarding CAAACTAGGGCAAGGTCAAAGTCGGTTTGTGCCA, the PBM binding z-score was found to be 6.99.

Consider ACTATTAGTTGACTTACGGCAACCGATACGACGC, for which the PBM binding z-score came to 0.0509.

The sequence CCGACTGGGGCATAAGGTTACTATAAGCCAGCCC had a PBM binding z-score of 2.96.

The sequence GCAGACAGGTGAAACGCAGGGAACTCAGGGTGGC came in with a PBM binding z-score of -0.246.

The sequence TAGCCTACGTCATGCGGGCCAGTATAGTGTCGGC registered a PBM binding z-score of -0.778.

Turning to CCTACTGGGCCACGGTCATTGATCAGTCAAAGCA, the PBM binding z-score is 2.06.

Regarding CGAACTAGGTCAAGGACAGTGATTCTCCGCACGC, the PBM binding z-score turned out to be 6.34.

In the case of CCAGACAGGTGAAAGATAACTCAGTCTGGTACGC, the PBM binding z-score turned out to be 1.47.

For TATACAGGGTCAAAGGCCAGGGTACGAATGTCGA, the PBM binding z-score worked out at 7.29.

In turn, CCTAGTTGGTCAAGGTCACAAACGCTATAGGTAC gave a PBM binding z-score of 3.43.

In turn, CGTCCAAGGTCAGAGAGGTCAGGGAATGCCGAGT had a PBM binding z-score of 4.53.

The sequence GCCTACGGGTCAAAGGTTATAGCATGAATAGAAT had a PBM binding z-score of 8.66.

In turn, GGCACGAGGGCAAAGTTGATAGCATCTGTCGACG yielded a PBM binding z-score of 6.24.

GCAGACAGGTGAAACGCAGGTAAATCAGGGTGGC had a PBM binding z-score of -0.213.

In the case of TCTAGTTGGTCACGGAGGTGACACACGACGGGTA, the PBM binding z-score turned out to be 1.98.

CAAGACAGGTGAGAAGGTAACTCAGCCTCGATTA: the PBM binding z-score was determined as 0.902.

TCGAGTAGGTTAGTCGGGGCATTAAGCCAACATA came in with a PBM binding z-score of 0.922.

The sequence CTACCAAGGTGAAAAAGGTCGTTGATTACTATTC came in with a PBM binding z-score of 1.3.

ACTAGCAGGCCAAGTTTGGGTCAGTCAAACAAAG: the PBM binding z-score is -0.173.

GCTAGTTGTTCAGTAAAAGGTCACACACCGGTCG registered a PBM binding z-score of 3.57.

CCTAGCAGGCCAATCTGGGTCCCTCAAGGCTTGA registered a PBM binding z-score of -0.653.

Sequence CTTACTGGGCCACGAAAGGTCATTGATTCAGTGA yielded a PBM binding z-score of 6.33.

In the case of AGAACGAGGGCAAAGAGTTGATAGCACGGGTGGC, the PBM binding z-score was 2.07.

The sequence GCTAGCAGGCCATTTGGGTCAATCAATGACGGGC showed a PBM binding z-score of 0.364.

On to GCTATTAGTTGAAGGGGCAACCGAATGATTCTCG, for which the PBM binding z-score was determined as 2.1.

As to AGTCAAAGTTCAGGACGAGGTAACGAAAAGCACG, the PBM binding z-score was found to be 5.02.

CTCGAAAGGTCGTGCTCAGGCGAGTATACCAAAC: the PBM binding z-score came to 3.49.

AGAAGGAGGTTACCAAAGATCAGGGAAACGCTTG showed a PBM binding z-score of 2.1.

For the sequence TTTCAAAGTTCAAAGGTAACGTAAGTATCCACAC, the PBM binding z-score came to 6.43.

For the sequence CGTCCAAGGTCAGAGAGGTCAGTGAGTGCCGAGT, the PBM binding z-score stood at 4.4.

The sequence CAAACTAGGTCAAGAGGTCAAGGTCCGCTTCCCG returned a PBM binding z-score of 8.19.

As for CGTCAAAGTTCAACTAAGCTAACGTAAAGCACGC, the PBM binding z-score amounted to 5.46.

On to GAGACTGGGGCATCAGCAGGTTACCATAACTTAA, for which the PBM binding z-score was determined as 1.63.

On to TCTAGTTAGTCACGGAGGTCACACACGACGGGTA, for which the PBM binding z-score turned out to be 3.13.

Take CGTCCAAGGCCAGCAGGTCAGTGAAAGCGACGTG: the PBM binding z-score is -0.182.

For CCAGACCGGTGAGAAGGTAACTCAGCCTCGATTA, the PBM binding z-score was -0.307.

CCGACTGGGACAAGGTTACCATAACGCACAGCCA registered a PBM binding z-score of 2.18.
